Bioassay records: PubChem BioAssay, National Center for Advancing Translational Sciences (NCATS)
An excerpt weighted towards active compounds, which were near 2.4% of everything screened.
Pol kappa inh-1: blocks human DNA polymerase kappa activity | Potency, µM (titrated, usually from 107 µM), without a hit: at the top dose activity, negative = inhibition, most hits filed as inhibitors | AID 588579 | actives 0.53% (n = 400,000) | purified Pol kappa, fluorescent DNA synthesis assay, 10 min; also: % is scaled to controls: 0 for no effect and ±100 for the full control effect
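Enzyme at 10 nM met test compounds for 15 min at room temperature. Substrate addition (50 nM final) began the reaction, which was monitored by fluorescence at 0 and 10 min.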
FEN1 inh: human FEN1 inhibition; Recombinant FEN1 flap cleavage, fluorescence, 15 min; Potency, µM (doses to about 114 µM), for inactives: top-dose activity change, negative = inhibition, actives largely listed as inhibitors; actives 0.35% (n = 390,000); AID 588795; also: % is scaled to controls: 0 for no effect and ±100 for the full control effect; nearly all actives have a fitted effect of over 65% in size
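In this screen, 50 nM flap DNA substrate was added to 10 nM FEN1 pretreated with compound for 15 min at room temperature; cleavage was followed with reads at 0 and 15 min, and Hill fitting gave concentration–response parameters.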
WRN inhibitor: blocks human WRN helicase; Potency, µM (titrated, usually from 114 µM), inactives show top-dose activity change, negative = inhibition, usual class: inhibitors; AID 651768; actives 0.46% (n = 360,000); Q14191; WRN helicase unwinding, fluorescent forked duplex, kinetic; also: % is scaled to controls: 0 for no effect and ±100 for the full control effect; nearly all actives have a fitted effect of over 55% in size
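Enzyme (20 nM final) and test compound sit together 15 min at room temperature before substrate addition. Substrate is a single-forked duplex oligonucleotide (100 nM) labelled with fluorophore and quencher, with 2 mM ATP; helicase unwinding raises red fluorescence, read kinetically.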
Pol beta inh: DNA polymerase beta (human) inhibition; P06746; Pol beta primer extension/strand displacement, fluorescence kinetic; Potency, µM (series often up to 114 µM), for the others: top-dose activity change, negative = inhibition, most hits filed as inhibitors; actives 1.3% (n = 340,000); AID 485314; also: % is scaled to controls: 0 for no effect and ±100 for the full control effect
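Homogeneous kinetic assay of primer extension and strand displacement by 10 nM Pol beta, preincubated 15 min at room temperature with compound before 50 nM substrate (final) was added. Read at 0 and 10 min; four-parameter Hill fit.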
POLI inh: DNA polymerase iota (human) inhibition; Q9UNA4; Pol iota fluorescent replication assay, 10 min; Potency, µM (top dose mostly 115 µM), without a hit: top-dose activity, negative = inhibition, most hits filed as inhibitors; actives 1% (n = 390,000)
Target sequence (Q9UNA4 whole entry, looked up): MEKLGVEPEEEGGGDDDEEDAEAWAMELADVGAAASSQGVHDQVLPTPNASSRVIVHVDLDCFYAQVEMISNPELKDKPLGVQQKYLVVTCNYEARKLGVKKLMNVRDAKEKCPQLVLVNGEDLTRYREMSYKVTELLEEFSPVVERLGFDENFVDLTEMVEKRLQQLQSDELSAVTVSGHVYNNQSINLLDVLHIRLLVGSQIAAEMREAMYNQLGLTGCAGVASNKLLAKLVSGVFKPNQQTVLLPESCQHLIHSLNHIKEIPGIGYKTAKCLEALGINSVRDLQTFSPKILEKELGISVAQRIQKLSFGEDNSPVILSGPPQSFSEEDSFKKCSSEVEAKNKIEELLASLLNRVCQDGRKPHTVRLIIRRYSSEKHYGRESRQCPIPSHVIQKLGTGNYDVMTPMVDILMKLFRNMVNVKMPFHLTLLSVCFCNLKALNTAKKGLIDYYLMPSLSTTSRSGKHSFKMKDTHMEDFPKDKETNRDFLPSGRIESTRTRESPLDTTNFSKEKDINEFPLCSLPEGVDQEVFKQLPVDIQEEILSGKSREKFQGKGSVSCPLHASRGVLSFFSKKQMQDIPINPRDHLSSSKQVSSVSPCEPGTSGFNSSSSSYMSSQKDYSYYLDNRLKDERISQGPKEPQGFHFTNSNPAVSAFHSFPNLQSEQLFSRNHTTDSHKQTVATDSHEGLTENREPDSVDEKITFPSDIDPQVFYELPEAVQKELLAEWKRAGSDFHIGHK
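Fluorescent replication assay read twice, at 0 min and 10 min after adding 50 nM (final) substrate. Enzyme (10 nM) and compounds were first incubated 15 min at room temperature; enzyme-free buffer wells were negative controls.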
Pol eta inh-1: blocks human DNA polymerase eta activity; Q9Y253; AID 588591; Potency, µM (highest dose often 114 µM), without a hit: top-dose activity change, negative = inhibition, actives largely listed as inhibitors; recombinant Pol eta, fluorescent DNA replication assay; actives 1.2% (n = 390,000); also: % is scaled to controls: 0 for no effect and ±100 for the full control effect
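Fluorescent replication assay: 50 nM final substrate added after a 15 min room-temperature compound preincubation with 10 nM enzyme. Signal taken at 0 min and again at 10 min.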
TbPGK inh: validation of Trypanosoma brucei phosphoglycerate kinase inhibitors. shares compounds with Pol kappa inh-1. TbPGK coupled GAPDH assay, Kinase-Glo luminescence. Potency, µM (highest dose often 57.5 µM), for the others: top-dose activity change, negative = inhibition, usual class: inhibitors. actives 79% (n = 500); also: % is scaled to controls: 0 for no effect and ±100 for the full control effect; nearly all actives have a fitted effect of over 65% in size
Pol iota confirm: Human Pol iota inhibitor confirmatory assay; shares compounds with Pol kappa inh-1; Pol iota primer extension, TAMRA/BHQ fluorescence; Potency, µM, most hits filed as inhibitors; actives 77% (n = 1,500)
Pol kappa inh-2: confirmation of human DNA polymerase kappa inhibitors; Potency, µM, most hits filed as inhibitors; actives 76% (n = 920); shares compounds with Pol eta inh-1; purified Pol-kappa, fluorescent strand-displacement substrate; AID 720501
Pol eta inh-2: confirmation of human DNA polymerase eta inhibitors; shares compounds with Pol eta inh-1; Pol eta primer extension, TAMRA/BHQ fluorescence, 10 min; Potency, µM, hits mostly inhibitors; actives 64% (n = 2,600); AID 720502
The depositor's hits bear a star; u = inconclusive; x = not tested or not shown; [ ] = dose if it differs, or a comment. Calls follow the shape of the dose curve; as a rule, active = well fitted curve in the direction sought with a large enough effect; inconclusive = small, poorly fitted or top-dose-only effect, or another doubt; inactive = no such curve, though single readings can be large; an effect the other way counts as inactive or inconclusive. Potency is read from the fitted curve at half-maximal effect.

SMILES	Pol kappa inh-1	FEN1 inh	WRN inhibitor	Pol beta inh	POLI inh	Pol eta inh-1	Pol iota confirm	Pol eta inh-2	others
O=C(CSc1nnc(SCc2ccc(Cl)cc2)s1)N/N=C/c1c[nH]c2ccccc12	u	u	u	8.91µM*	10µM*	3.16µM*	8.44*	19*
N/C(=N\OC(=O)c1ccc2ccccc2c1)c1ccccn1	5.1%	-4.5%	-2.1%	1.2%	10.6%	-12.5%	x	x	TbPGK inh=u
O=c1cc(CSc2nnc(NC3CCCCC3)s2)nc2sccn12	-15.0%	4.9%	4.2%	22.2%	13.3%	10.2%	x	x
O=C(O)CSc1nc2sc3c(c2c(=O)n1Cc1ccccc1)CCCCC3	-5.5%	-6.3%	-3.2%	-0.1%	37.0%	-11.9%	x	x
Cn1ccsc1=NC(=O)c1ccc(=O)[nH]c1	11.2%	7.1%	8.8%	1.4%	18.2%	-7.0%	x	x
Cc1ccc(NC(=O)c2cc(S(=O)(=O)N3CCCC3)cn2C)cc1C	10.4%	4.9%	4.2%	-1.2%	21.7%	-4.4%	x	x
O=C(O)CCC/C=C\CC1C2CCC(O2)C1CNNC(=O)Nc1ccccc1 (configuration not stated)	5.8%[19.4 µM]	x	x	x	x	x	x	x
COc1ccc2[nH]cc(CCNc3ncncc3-c3cccc(C#N)c3)c2c1	9.9%[60.1 µM]	x	x	x	x	x	x	x
COc1cc(C(c2c(C(=O)O)[nH]c3ccccc23)c2c(C(=O)O)[nH]c3ccccc23)ccc1OCc1ccccc1	u	-6.2%	-15.9%[11.6 µM]	44.7µM*	-26.5%	50.1µM*	u	u
CCC1=NN2C(=N)/C(=C\c3ccc(OCCOc4ccccc4)c(OC)c3)C(=O)N=C2S1	x	x	x	-0.7%	x	x	x	x
O=C(N/N=C/c1cc(Cl)cc([N+](=O)[O-])c1O)NC12CC3CC(CC(C3)C1)C2	-0.3%	1.2%	44.7µM*	14.1µM*	10.8%	7.94µM*	x	67.5*	TbPGK inh=14.6µM*
NS(=O)(=O)c1ccc(CCNc2nc3c(-c4cccc(F)c4)nnn3c3ccccc23)cc1	-6.3%	1.0%	-21.7%	22.4%	10.3%	u	x	x
Cc1ccc(CN2C(=O)N/C(=C\c3cccn3-c3cccc(C(=O)O)c3)C2=O)cc1	50.1µM*	u	31.6µM*	8.91µM*	14.1µM*	8.91µM*	21.2*	26.9*
CC(=O)NC1=NC(=O)/C(=C/c2cc(C)n(-c3cccc(C(=O)O)c3)c2C)S1	39.8µM*	50.1µM*	44.7µM*	6.31µM*	14.1µM*	3.98µM*	9.47*	10.7*	TbPGK inh=6.51µM*;Pol kappa inh-2=8.44*
COc1ccc(NC(=O)C(C)n2nnc3sc(-c4ccccc4)cc3c2=O)cc1Cl (configuration not stated)	10.3%	u	x	26.4%	4.5%	x	x	x
COc1ccc2c(CC(=O)Nc3ccccc3OC)coc2c1	2.3%	-5.5%	-4.3%	2.1%	12.1%	-13.9%	x	x
O=C(COC(=O)c1ccc(OC(F)(F)F)cc1)Nc1ncccn1	u	-1.4%	u	x	u	17.8µM*	59.7*	75.7*	Pol kappa inh-2=u
CN(C)c1ccc2cc(S(=O)(=O)O)cc(O)c2c1	31.6µM*	50.1µM*	u	x	u	10µM*	u	19*
Cc1cnc(NS(=O)(=O)c2ccc(N)cc2)nc1-c1ccccc1O	x	x	-4.4%	x	x	-4.4%	x	x
COC(=O)\C(C(C)=O)=C(/C=C/C=C/C=C/N(C)C)N(C)C	22.4µM*	u	21.2µM*	10µM*	3.98µM*	2.82µM*	15*	6.01*	TbPGK inh=4.11µM*;Pol kappa inh-2=5.32*
COC(=O)c1cc2oc(C)cc2n1Cc1ccccc1Cl	-8.2%	8.1%	x	1.2%	16.6%	u	x	x
CC1(C(=O)NCc2ccc(F)c(F)c2)Cc2c(-c3cccc(C(F)(F)F)c3)ccnc2O1 (configuration not stated)	x	x	-10.6%	x	x	x	x	x
CC1COCC(C)N1C1=C(Cl)C(=O)c2ccccc2C1=O (configuration not stated)	-8.4%	-21.7%	-34.4%	x	8.91µM*	-14.7%	42.3*	26.9*
Cc1noc(C)c1-c1ccc2ncnc(N3CCN(C)CC3)c2c1	5.2%[60.1 µM]	x	x	x	x	x	x	x
O=C(O)c1cc(-c2ccc(/C=C3\NC(=O)N(c4ccccc4)C3=O)o2)ccc1Cl	44.7µM*	u	u	22.4µM*	u	3.98µM*	33.6*	15.1*
O=c1nc2s/c(=C\c3ccco3)c(=O)n2nc1Cc1ccc(F)cc1	20µM*	u	50.1µM*	2.82µM*	10µM*	7.08µM*	37.7*	30.1*
Cc1ccc2nc(-c3cccc(N)c3)[nH]c2c1	-5.0%	1.2%	-7.0%[57.1 µM]	2.9%	-2.3%	-8.2%	x	x
O=C(COC(=O)c1c2c(nc3ccccc13)/C(=C\c1ccco1)CC2)NC1CCCC1	22.4µM*	u	44.7µM*	x	6.31µM*	3.55µM*	18.9*	26.9*	Pol kappa inh-2=11.9*
Cn1c(SCC(=O)N/N=C/C=C/c2ccco2)nc2ccccc21	79.4µM*	u	u	22.4µM*	35.5µM*	14.1µM*	67*	75.7*
